Screens: PubChem BioAssay, Broad Institute
rRNA inh HTS = inhibitors of bacterial rRNA selective over humanized ribosomes; E. coli WT GFP vs humanized-ribosome RFP mutants, fluorescence, 24 h; hits give low values; DMSO median 0, no signal -100; GFP signal change (wild-type ribosome), % (concentration not given with the values); hit rate 1.6% among 350,000;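 active = significant combined selectivity score with lowered wild-type GFP, culture density cut under 30%, mutant RFP and density less affected; inactive = any of these conditions unmet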
LGR2 inh = inhibitors of bursicon-induced Drosophila LGR2 receptor cAMP signaling; HEK293 LGR2, CRE-luciferase, bursicon-stimulated, 4 h; inhibition, % at 9.99 µM; hit rate 0.35% among 380,000;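 active = drop in luminescence signal, shown as inhibition above about 50% in the replicate tests, limit read from the data, passing the limit was not always enough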;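 note: agonist challenge used bursicon conditioned medium at about half maximal strength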
PAX8 inh HTS = inhibitors of PAX8 transcriptional activity in RMG-I cells; RMG-I TPO-luciferase reporter, SteadyGlo, 24 h; inhibition, % at 12.6 µM; hit rate 1.2% among 360,000;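 active = mean replicate inhibition at least 60% with every replicate also reaching 60%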;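 note: luciferase light reporting Pax8 driven TPO promoter activity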
PGC1a acetyl inh = modulators of PGC1a acetylation; inhibition, % at 15.6 µM; U2OS PGC1a acetylation, AlphaScreen anti-acetyl-lysine; with virally co-expressed GCN5 acetyltransferase; hit rate 0.17% among 350,000;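 active = every replicate shows inhibition of at least 40%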
EWS-Fli inh = inhibitors of EWS/Fli oncoprotein transcriptional activity; A673 NR0B1-luciferase reporter, viability-normalised; AID 651661; hit rate 0.67% among 350,000; inhibition, % at 12.6 µM;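 active = mean inhibition of at least 50% after viability correction, with every replicate also passing that limit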;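 note: firefly luciferase signal divided by Alamar Blue viability fluorescence both relative to DMSO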
SIRT5 inh = blocks human SIRT5 desuccinylation of peptide; hit rate 1.1% among 330,000; Purified SirT5, succinyl-peptide AMC, trypsin-coupled fluorescence; Q9NXA8; inhibition, % at 15 µM; in the data active = inhibition above about 15%
Target sequence (Q9NXA8 whole entry, looked up): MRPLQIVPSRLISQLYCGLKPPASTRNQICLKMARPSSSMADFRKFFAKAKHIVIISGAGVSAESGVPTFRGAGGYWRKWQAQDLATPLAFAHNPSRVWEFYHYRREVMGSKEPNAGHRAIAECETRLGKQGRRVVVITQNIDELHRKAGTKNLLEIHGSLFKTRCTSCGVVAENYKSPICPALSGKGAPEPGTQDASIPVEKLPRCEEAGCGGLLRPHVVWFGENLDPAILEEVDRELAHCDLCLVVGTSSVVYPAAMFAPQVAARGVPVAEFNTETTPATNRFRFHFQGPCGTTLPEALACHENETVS
Of the large screens only hits and unclear results are named; the others gave an inactive call; ! = not active in a repeat. Shown are actives, neighbours in structure and some others; about 3.4% of the full set was active somewhere.

COc1ccc(/C=N/NC(=O)c2ccco2)cc1Cn1nc(C)cc1C	SIRT5 inh 34 (no result: PGC1a acetyl inh)
CCCCNC1=CC(=O)C(NCCCC)=CC1=O	none (no result: PAX8 inh HTS)
O=C(C[C@H]1CC[C@@H]2[C@H](COC[C@H](O)CN2Cc2ccc(F)cc2)O1)NCc1ccncn1	none
Cc1cccc(NC(=S)NNC(=O)c2csc3c2CCC(C)C3)c1 (stereo not drawn)	rRNA inh HTS -40 (no result: PAX8 inh HTS)
O=C(Nc1cc(F)ccc1F)N1CCCCN2[C@H](CO)[C@H](c3ccc(-c4cccnc4)cc3)[C@@H]2C1	none
CCN1/C(=C\c2ccc3cc(C)ccc3[n+]2CC)Sc2cc(C)c(C)cc21	PAX8 inh HTS 91, EWS-Fli inh 57 (no result: PGC1a acetyl inh)
COc1cccc(C(=O)CSc2nnc(COc3cccc4cccnc34)o2)c1	rRNA inh HTS -35.0 (no result: PAX8 inh HTS)
CC=Cc1ccc2n(c1=O)C[C@H]1[C@H](CO)[C@@H](C(=O)NCc3ccccc3)N(CC)[C@@H]21 (mixture of isomers)	none (no result: PAX8 inh HTS)
O=C(C[C@@H]1C[C@@H]2c3cc(NC(=O)c4ccc5c(c4)OCO5)ccc3O[C@@H]2[C@@H](CO)O1)NCc1ccc(Oc2ccccc2)cc1	LGR2 inh 68, EWS-Fli inh inconclusive
Cc1ccc(OCc2ccc(C(=O)O)o2)c([N+](=O)[O-])c1	rRNA inh HTS -26 (no result: SIRT5 inh)
COc1ccccc1C(=O)Nc1ccc2c(c1)OC[C@H](C)N(C(C)=O)C[C@H](C)[C@@H](OC)CN(C)C2=O	none
COC(=O)COc1ccc(-c2nccc(-c3ccc(Br)cc3)n2)cc1	none (no result: PGC1a acetyl inh)
Cc1cccc2sc(NNC(=O)c3ccc4c(c3)OCCO4)nc12	none (no result: SIRT5 inh)
C[C@H]1CN([C@@H](C)CO)C(=O)c2cc(-c3ccncc3)cnc2O[C@@H]1CN(C)C(=O)c1ccc(F)cc1	none (no result: PAX8 inh HTS)
COc1cccc(CN2[C@@H](CO)[C@H](c3ccccc3)C23CN(Cc2ccccc2OC)C3)c1	none (no result: LGR2 inh, PAX8 inh HTS, PGC1a acetyl inh, EWS-Fli inh, SIRT5 inh)
Cc1noc(C)c1S(=O)(=O)Nc1ccc2c(c1)C(=O)N([C@@H](C)CO)C[C@H](C)[C@@H](CN(C)C(=O)Nc1ccc(C(F)(F)F)cc1)OCCCC[C@H](C)O2	PAX8 inh HTS 107
COc1ccc(-c2cc(-c3ccccc3)c(C#N)c(S(C)=O)n2)cc1 (stereo not drawn)	PAX8 inh HTS 76, PGC1a acetyl inh 85 (no result: rRNA inh HTS, LGR2 inh, EWS-Fli inh, SIRT5 inh)
COc1cccc(NC(=O)N2CC3(C2)[C@H](c2ccccc2)[C@H](CO)N3C(=O)C2CC2)c1	none (no result: PAX8 inh HTS)
NNC(=S)Nc1cccc(-c2n[nH]c(=S)o2)c1	SIRT5 inh 18.3
Cc1ccc(S(=O)(=O)N(C)C[C@@H]2OCCCC[C@H](C)Oc3ccc(NS(=O)(=O)c4ccc(F)cc4)cc3C(=O)N([C@@H](C)CO)C[C@H]2C)cc1	SIRT5 inh 19
CS(=O)(=O)Nc1ccccc1C(=O)OCC(=O)N1CCC(c2ccccc2)=N1	rRNA inh HTS -32 (no result: PGC1a acetyl inh)
COc1ccc(Cl)cc1NC(=S)NNC(=O)c1cccs1	rRNA inh HTS -32 (no result: PGC1a acetyl inh, SIRT5 inh)
CCc1ccc(CN(C)C(=O)C2CCC(=O)N(Cc3ccccn3)C2)cc1 (stereo not drawn)	SIRT5 inh 31 (no result: PGC1a acetyl inh, EWS-Fli inh)
COc1ccccc1C#Cc1ccc([C@@H]2[C@@H](CO)N3CCCCN(C(=O)C4CC4)C[C@@H]23)cc1	none (no result: rRNA inh HTS, LGR2 inh)
COc1cccc(C(=O)Nc2ccc3c(c2)OC[C@@H](C)N(CCc2ccccc2)C[C@@H](C)[C@H](OC)CN(C)C3=O)c1	PAX8 inh HTS 68
C=C(C(=O)c1ccccc1)C(c1ccccc1)C(C)C(=O)c1ccccc1 (stereo not drawn)	none (no result: rRNA inh HTS, PGC1a acetyl inh, EWS-Fli inh, SIRT5 inh)
C[C@@H]1CCCCO[C@H](CN(C)Cc2ccc(C(F)(F)F)cc2)[C@@H](C)CN([C@H](C)CO)C(=O)c2cc(NC(=O)CCCCCC(=O)Nc3ccccc3N)ccc2O1	none
Cc1ccc(S(=O)(=O)N(C)C[C@@H]2Oc3c(NC(=O)c4ccc(-c5nccs5)cc4)cccc3C(=O)N([C@@H](C)CO)C[C@@H]2C)cc1	PAX8 inh HTS 95
Cc1ccccc1OCc1n(CC(=O)OC2CC(C)CCC2C(C)C)c2ccccc2[n+]1C (stereo not drawn)	LGR2 inh 74.7, PAX8 inh HTS 105.4, EWS-Fli inh inconclusive
C[C@@H]1CN([C@@H](C)CO)C(=O)Cc2cc(NS(=O)(=O)c3ccc(Cl)cc3)ccc2O[C@H]1CN(C)Cc1ccc(C(=O)O)cc1	none (no result: EWS-Fli inh)
COc1cc(OC)cc(C(=O)NCC2CCN(C(=O)C(=O)c3cc4ccccc4o3)CC2)c1	none (no result: PGC1a acetyl inh, SIRT5 inh)
CCN1CCN(c2ccc(S(=O)(=O)N3CCCCC3)cc2NC(=O)c2ccc([N+](=O)[O-])o2)CC1	none (no result: PGC1a acetyl inh)
COc1ccc2c3c([nH]c2c1)[C@H](CO)N(Cc1ccccc1)CC31CCN(CC2CC2)CC1	none (no result: PAX8 inh HTS, SIRT5 inh)
Cn1cnc(CCNC(=O)C[C@H]2CC[C@@H]3[C@H](COC[C@@H](O)CN3C(=O)Nc3ccc(F)cc3)O2)c1	none
COc1ccc(C(=O)Nc2ccc(Nc3ccccc3)cc2)cc1OC	none (no result: LGR2 inh)
Cc1ccc(O)c(/C=N/NC(=O)CN2CCCC2)c1	PGC1a acetyl inh 83.6 (no result: LGR2 inh)
O=C(Nc1cccc(C2=NCCN2)c1)Nc1cccc(C2=NCCN2)c1	PAX8 inh HTS 98.7 (no result: rRNA inh HTS)
COc1ccc(S(=O)(=O)Nc2ccc3c(c2)CC(=O)N([C@@H](C)CO)C[C@@H](C)[C@@H](CN(C)CC2CCCCC2)O3)cc1	none (no result: PAX8 inh HTS)
CCc1ccc(C(=O)COC(=O)c2cc([N+](=O)[O-])ccc2N2CCOCC2)cc1	EWS-Fli inh inconclusive (no result: PGC1a acetyl inh)
C[C@H](CO)N1C[C@H](C)[C@@H](CN(C)Cc2ccc(Cl)c(Cl)c2)Oc2c(NC(=O)c3ccc(-c4nccs4)cc3)cccc2C1=O	SIRT5 inh 19 (no result: PAX8 inh HTS)
C[C@H]1CN([C@@H](C)CO)C(=O)c2cccc(NC(=O)c3ccc(-c4nccs4)cc3)c2O[C@H]1CN(C)S(C)(=O)=O	SIRT5 inh 17 (no result: PAX8 inh HTS)
Cc1cccc2sc(NNC(=O)c3ccc(S(=O)(=O)N4CCCC(C)C4)cc3)nc12 (stereo not drawn)	none (no result: PAX8 inh HTS)
CC(=O)C1=C(c2ccccc2)OC(N)=C(C#N)C1c1ccccc1C (stereo not drawn)	rRNA inh HTS -33 (no result: PGC1a acetyl inh)
C[C@@H]1CN([C@@H](C)CO)C(=O)Cc2cc(NS(=O)(=O)c3ccc(F)cc3)ccc2O[C@H]1CN(C)Cc1ccc(C(F)(F)F)cc1	PAX8 inh HTS 90, SIRT5 inh 36
C[C@H]1CN([C@@H](C)CO)C(=O)Cc2cc(NC(=O)CCC(F)(F)F)ccc2O[C@@H]1CN(C)Cc1ccc(C(=O)Nc2ccccc2N)cc1	none
COc1ccccc1C#Cc1ccc2c(c1)O[C@H](CN(C)Cc1cncnc1)[C@@H](C)CN([C@@H](C)CO)S2(=O)=O	none
O=C(O)CCN1C(=O)/C(=C/c2cn(-c3ccccc3)nc2-c2cccs2)SC1=S	none
CNC[C@@H]1Oc2ncccc2C(=O)N(C)C[C@@H]1C	none (no result: LGR2 inh, PAX8 inh HTS, PGC1a acetyl inh, EWS-Fli inh, SIRT5 inh)
COC(=O)c1sc(N)c(C(=O)OC)c1Cn1ncc(Cl)c(Cl)c1=O	PAX8 inh HTS 63.3 (no result: PGC1a acetyl inh)
C[C@H](CO)N1C[C@H](C)[C@@H](CN(C)C(=O)c2ccncc2)OCCCC[C@H](C)Oc2ccc(NC(=O)c3ccccc3)cc2C1=O	none (no result: EWS-Fli inh)
CN(C)c1ccc2c(c1)[C@H]1C[C@H](CC(=O)N3CCCCC3)O[C@@H](CO)[C@H]1O2	none (no result: PAX8 inh HTS, PGC1a acetyl inh)
CNC(=S)NC1CC2CCCC(C1)N2Cc1ccccc1OC (stereo not drawn)	rRNA inh HTS -16.6
O=C(Nc1ccc(F)cc1)N1CCc2ccccc2C1	none
